Assay [1] is described as follows: Primary qHTS for inhibitors of nuclear receptor binding SET domain protein 2 (NSD2) in an isogenic RCH-ACV NSD2 p.E1099K mutant (9B) (AID 1645876; further: potency means the concentration at half of the fitted maximal effect; nearly all actives have a fitted effect of over 70% in size). (In general: qHTS replaces the single test concentration by a dilution series.)
Assay [2] in a line: Primary qHTS for inhibitors of nuclear receptor binding SET domain protein 2 (NSD2) in an RCH-ACV wild type WT cells (2C) (AID 1645877). Further: potency means the concentration at half of the fitted maximal effect; nearly all actives have a fitted effect of over 70% in size.
In assay [3] the target is Glutathione peroxidase 1 (Homo sapiens) (UniProt P07203). The assay is described as follows: Primary qHTS Assay for Inhibitors of Recombinant Selenoprotein Glutathione Peroxidase 1 (GPX1) (AID 1845191). Further: nearly all actives have a fitted effect of over 65% in size. In outline:
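GR-coupled assay: compounds preincubated 30 min at room temperature with GPX1, then reaction started with CHP; final 10 nM GPX1, 1 mM GSH, 0.5 mM CHP, 0.5 mM NADPH, 100 nM GR, 0.01% BSA, pH 7.5 Tris buffer. NADPH fluorescence (340/450 nm) read at 0 and 15 min.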

Assay [4] concerns the target Phospholipid hydroperoxide glutathione peroxidase GPX4 (Homo sapiens) (UniProt P36969). The assay is described as follows: Primary qHTS Assay for Inhibitors of Recombinant Selenoprotein Glutathione Peroxidase 4 (GPX4) (AID 1845192). Further: on the % scale 0 is the no-effect control and ±100 the full control effect; nearly all actives have a fitted effect of over 65% in size. The following applies: outcome: dose series up to 50 µM unless noted. In outline:
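GR-coupled assay: recombinant GPX4 preincubated 30 min with compound at room temperature; final 200 nM GPX4, 1 mM GSH, 0.5 mM cumene hydroperoxide, 0.5 mM NADPH, 100 nM GR, 0.01% BSA, pH 7.5 Tris. NADPH fluorescence (340/450 nm) read at 0 and 15 min.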

Assay [5] can be described thus: qHTS drug screen for cell cycle checkpoint inhibitors in PARPi-resistant BRCA-mutant ovarian cancer cell lines. (AID 1963452; calls by dose curve). The following applies: PEO1/OlaR viability, CellTiter-Glo luminescence, 96 h, stronger effect = lower value. In outline:
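PEO1, PEO4 and PEO1/OlaR ovarian cancer cells, 600 per well, exposed 96 h at 37C to a dilution series. Viability read by CellTiter-Glo luminescence, normalized to DMSO and empty wells; activity summarized as Z-AUC.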

Assay [6] is described as follows: qHTS assay to identify inhibitors of the type 1 interferon - major histocompatibility complex class I in skeletal muscle: Counter screen cell viability and HiBit confirmation (AID 1347412). Further: on the % scale 0 is the no-effect control and ±100 the full control effect; nearly all actives have a fitted effect of over 60% in size. The following applies: iHSKM muscle cells + IFN-b, HiBiT or CellTiter-Glo, 24 h, at 45.9 µM (top of the series). In outline:
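Myoblasts (C25cl48, HLA-B HiBiT) seeded in medium without dexamethasone, IFN-b 4 ng/ml added except unstimulated columns; 1 hr later compounds pinned (12-pt 1:3, top 46 uM final). Incubated 24 hrs, lysed 10 min, luminescence measured.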

Assay [7] can be described thus: qHTS to identify inhibitors of the type 1 interferon - major histocompatibility complex class I in skeletal muscle: primary screen against the NCATS Mechanism Interrogation Plate v5.0 (MIPE) Libary (AID 1347411).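 Further: plate controls were vehicle for no effect and reference inhibitor for full effect; nearly all actives have a fitted effect of over 65% in size.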 In outline: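 Luminescence from HiBiT-tagged endogenous HLA-B*08:01 served as the MHC class I read-out. CRISPR-engineered C25cl48 human myoblasts received 4.0 ng/ml IFN-beta plus compound for 24 hrs, with an 11-point, 1:3 series topping at 46 uM final.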

Assay [8] is described as follows: Validation of Assay for Modulators of Lamin A Splicing (AID 1459; active means well fitted curve in the direction sought with a large enough effect in the signal ratio; the % refers to the signal ratio;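 further: cells exposed to compound for two days before reading; 0% is about no effect; ratio rise marks activators and ratio drop marks inhibitors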). In outline: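 Splicing correction is reported by an EGFP-containing lamin A minigene in stably transfected S3 HeLa cells, while DsRed2 controls for viability and nonspecific signal. Cells are exposed to compounds for 48 hrs before the GFP over RFP ratio is taken.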
Assay [9] can be described thus: qHTS Assay for Lipid Storage Modulators (AID 1519; calls by dose curve; on activity change, negative = inhibition: on the % scale 0 is the no-effect control and ±100 the full control effect). The following applies: Drosophila S3 cells, BODIPY lipid droplet/cell ratio, laser cytometry, cells loaded with oleic acid. In outline: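 Cells seeded at 5,000 per well were treated with compounds over a concentration series and loaded with oleic acid (400 uM, as added). Lipid droplet fluorescence (488 nm excitation, 500-530 nm channel) was read by laser-scanning cytometry and normalized to 20 uM Triacsin C.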

Assay [10] concerns the target DNA repair nuclease/redox regulator APEX1 (Homo sapiens) (UniProt P27695). The assay is described as follows: qHTS Validation Assay for Inhibitors of the Human Apurinic/apyrimidinic Endonuclease 1 (APE1) (AID 1705;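 further: TAMRA fluorescence gain over two minutes as APE1 cuts a quenched THF abasic duplex; on the % scale 0 is the no-effect control and ±100 the full control effect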). In outline:
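Endonuclease activity of human APE1 is followed as dequenching when the enzyme incises a tetrahydrofuran abasic site in a short duplex labelled 5'-TAMRA/3'-BHQ-2 (50 nM final), after 15 min enzyme–compound preincubation at room temperature.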

Assay [11] in a line: Counterscreen for APE1 Inhibitors: Fluorescent Dye Displacement Validation Assay (AID 1707).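 Further: plate controls were ThO with dsDNA and no compound for no effect and ThO without dsDNA for full effect.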 In outline: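 Compounds are scored by their ability to displace Thiazole Orange (250 nM) from a 50 nM TAMRA-tagged duplex bearing a tetrahydrofuran abasic site. Buffer is 50 mM Tris-HCl pH7.5, 50mM NaCl, 2 mM MgCl2, 0.01% Tween-20.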
For assay [12], the target named is Endonuclease 4 (Escherichia coli (strain K12)) (UniProt P0A6C1). The assay is described as follows: Counterscreen for APE1 Inhibitors: qHTS Validation Assay for Inhibitors of Endonuclease IV (AID 1708). Further: on the % scale 0 is the no-effect control and ±100 the full control effect. In a few lines: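 E. coli EndoIV at 2 nM final, preincubated 15 min at room temperature with compound, then 50 nM TAMRA/BHQ-2 THF abasic-site duplex added. Buffer: 50 mM Tris-HCl pH 7.5, 50 mM NaCl, 2 mM MgCl2, 1 mM DTT, 0.01% Tween-20. Kinetic fluorescence increase, third minus first read.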

Assay [13] deals with ATP-dependent DNA helicase Q1 (Homo sapiens) (UniProt P46063). The assay is described as follows: qHTS Validation Assay for Inhibitors of RecQ-Like Dna Helicase 1 (RECQ1) (AID 2353).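 Further: plate controls were DMSO vehicle for no effect and enzyme-free control for full effect.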 In outline:
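50 nM RECQ1T1 preincubated 15 min with compound in Tris pH 8.0 buffer with MgCl2, DTT, Tween-20 and 2.5 ug/ml poly(dI-dC); started with 200 nM TAMRA/BHQ-2 forked duplex and 2 mM ATP. Unwinding read as fluorescence (525/598 nm), two reads 2 h apart.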

Assay [14] is described as follows: Validation screen for small molecules that induce DNA re-replication in MCF 10A normal breast cells (AID 463097). Further: 0% is about no effect; nearly all actives have a fitted effect of over 60% in size. In a few lines:
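DNA re-replication was detected as a rise in nuclei with elevated Hoechst fluorescence after a 48 hr compound exposure of MCF 10A cells at 37 C.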

Assay [15] can be described thus: Quantitative high throughput screen for delayed death inhibitors of the malarial parasite plastid, 96 hour incubation (AID 488745).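 Further: luciferase-expressing P. falciparum in erythrocytes at 2% hematocrit and 0.1% parasitemia; on the % scale 0 is the no-effect control and ±100 the full control effect; nearly all actives have a fitted effect of over 70% in size.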 In outline:
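Infected erythrocytes were added to compound in Albumax-supplemented RPMI 1640 at 0.1% parasitemia and 2% hematocrit (final), incubated 96 h at 37 C under 5% CO2, then luciferase reagent was added and luminescence measured.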

Assay [16] can be described thus: Quantitative high throughput screen for delayed death inhibitors of the malarial parasite plastid, 48 hour incubation (AID 488752). Further: on the % scale 0 is the no-effect control and ±100 the full control effect; nearly all actives have a fitted effect of over 65% in size. In outline:
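Readout is firefly luciferase luminescence from a reporter integrated into the parasite genome, with lower signal taken as inhibited growth. Infected red cells (0.1% parasitemia, 2% hematocrit final) are cultured with compound for one 48 h cycle at 37 C.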

Assay [17] concerns the target M-phase phosphoprotein 8 (Homo sapiens) (UniProt Q99549). The assay is described as follows: qHTS Validation Assay for Inhibitors for MPP8 Chromodomain Interactions with Methylated Histone Tails (AID 488949). Further: nearly all actives have a fitted effect of over 55% in size. Further: potency means the concentration at half of the fitted maximal effect.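 On activity change, negative = inhibition: AlphaScreen signal from MPP8 chromodomain bound to biotinylated H3K9me3 peptide; top concentration of the series differs between compounds; on the % scale 0 is the no-effect control and ±100 the full control effect.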 In a few lines: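 Disruption of the preformed MPP8–trimethyl-H3K9 peptide complex (both 50 nM, 30 min, RT) is measured after 30 min compound exposure, using AlphaScreen proximity beads; aurintricarboxylic acid titration serves as plate control.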

Assay [18] has as its target Thyrotropin-releasing hormone receptor (Homo sapiens) (UniProt P34981). The assay is described as follows: qHTS for Small Molecule Agonists and Allosteric Enhancers of Human TRH Receptor: Validation Screen for Agonists (AID 493127;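 active means calcium activation more than 3 SD above the typical response in the agonist read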;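 further: intracellular calcium rise by fluo-8 fluorescence before TRH EC20 addition; 0% is about no effect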). The following applies: TRH receptor agonist cell assay; at 2 µM; stronger effect = higher value. In a few lines: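 Cells 2000/well, 10% FCS, 18 h 33.5C/5% CO2 → fluo-8 Ca dye, RT 30 min–1.5 h → FDSS baseline 10 × 1 s → compound added → 230 cycles (1 s/cycle) agonist mode. TRH controls.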

Assay [19] concerns the target Galactokinase (Homo sapiens) (UniProt P51570). The assay is described as follows: qHTS Validation Assay for Inhibitors of Human Galactokinase (GALK) (AID 493189). Further: 0% is about no effect. In a few lines:
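Compounds were pin-transferred into ATP buffer, then GALK-galactose mix was added (final 5 nM enzyme, 100 uM galactose, 35 uM ATP). After 1 h at room temperature, remaining ATP was measured luminescently.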

Assay [20] can be described thus: Validation screen for small molecules that induce DNA re-replication in SW480 colon adenocarcinoma cells (AID 504364). Further: 0% is about no effect. In a few lines: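 250 cells/well; compound pinned in; 48 hr, 37 C, 5% CO2; Hoechst added, 40 min; nuclear fluorescence imaged, 405 ex / 500-530 em; re-replication scored as increase in high-intensity nuclei.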
Setting [21] is: measured here: PEO1 parental Z-AUC.
[22] abbreviates: measured here: cell count channel max response.
Setting [23] is: measured here: lipid channel max response.

SMILES strings stand for the structures. Results filed as inconclusive are left out. Active and inactive are the calls of the source. Unless noted, the call rests on the fitted dose curve; in most records, active means well fitted curve in the direction sought with a large enough effect; inconclusive means small, poorly fitted or top-dose-only effect, or another doubt; inactive means no such curve, though single readings can be large; an effect the other way counts as inactive or inconclusive.

Sequence of DNA repair nuclease/redox regulator APEX1 (Homo sapiens) (P27695 whole entry, looked up): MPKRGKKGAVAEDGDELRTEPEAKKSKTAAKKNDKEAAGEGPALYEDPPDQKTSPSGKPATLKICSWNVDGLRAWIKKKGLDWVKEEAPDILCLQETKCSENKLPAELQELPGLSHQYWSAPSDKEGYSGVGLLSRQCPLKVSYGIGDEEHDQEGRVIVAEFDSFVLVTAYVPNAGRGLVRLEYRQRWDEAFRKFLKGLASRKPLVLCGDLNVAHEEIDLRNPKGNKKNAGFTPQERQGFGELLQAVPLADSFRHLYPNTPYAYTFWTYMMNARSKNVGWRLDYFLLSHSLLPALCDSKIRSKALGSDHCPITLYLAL
Sequence of M-phase phosphoprotein 8 (Homo sapiens) (Q99549 whole entry, looked up): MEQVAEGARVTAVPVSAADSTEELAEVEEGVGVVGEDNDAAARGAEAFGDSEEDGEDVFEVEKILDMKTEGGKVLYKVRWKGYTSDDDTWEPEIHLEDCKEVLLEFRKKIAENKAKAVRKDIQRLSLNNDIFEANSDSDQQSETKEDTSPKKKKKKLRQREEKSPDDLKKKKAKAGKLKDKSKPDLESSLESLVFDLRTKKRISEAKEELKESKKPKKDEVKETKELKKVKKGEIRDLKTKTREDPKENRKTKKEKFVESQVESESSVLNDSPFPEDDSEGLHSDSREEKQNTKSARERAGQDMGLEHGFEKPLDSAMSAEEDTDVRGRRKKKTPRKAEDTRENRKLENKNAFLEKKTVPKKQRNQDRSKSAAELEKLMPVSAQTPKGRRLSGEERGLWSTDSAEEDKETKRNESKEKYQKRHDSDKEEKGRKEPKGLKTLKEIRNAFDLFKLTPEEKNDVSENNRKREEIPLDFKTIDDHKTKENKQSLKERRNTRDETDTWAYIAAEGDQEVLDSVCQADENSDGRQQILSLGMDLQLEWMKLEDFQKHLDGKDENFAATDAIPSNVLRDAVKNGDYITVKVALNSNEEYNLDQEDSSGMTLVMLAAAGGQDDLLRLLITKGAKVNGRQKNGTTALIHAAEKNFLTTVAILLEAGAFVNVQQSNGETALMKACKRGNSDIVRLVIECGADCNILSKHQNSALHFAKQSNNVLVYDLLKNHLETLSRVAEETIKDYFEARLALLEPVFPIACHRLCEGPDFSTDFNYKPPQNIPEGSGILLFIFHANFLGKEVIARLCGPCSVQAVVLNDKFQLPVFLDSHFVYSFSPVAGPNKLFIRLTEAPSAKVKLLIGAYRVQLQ
Sequence of Thyrotropin-releasing hormone receptor (Homo sapiens) (P34981 whole entry, looked up): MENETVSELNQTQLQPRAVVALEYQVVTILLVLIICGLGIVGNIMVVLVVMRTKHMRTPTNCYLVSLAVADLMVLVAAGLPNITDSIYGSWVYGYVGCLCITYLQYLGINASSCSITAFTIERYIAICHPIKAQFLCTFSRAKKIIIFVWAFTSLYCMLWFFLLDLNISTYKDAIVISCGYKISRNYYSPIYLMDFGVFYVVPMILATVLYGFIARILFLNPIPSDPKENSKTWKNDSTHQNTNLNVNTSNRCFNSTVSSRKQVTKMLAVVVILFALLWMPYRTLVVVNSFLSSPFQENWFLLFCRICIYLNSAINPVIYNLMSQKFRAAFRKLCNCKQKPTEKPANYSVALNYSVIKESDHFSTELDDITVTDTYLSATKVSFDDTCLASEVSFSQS
Sequence of Glutathione peroxidase 1 (Homo sapiens) (P07203 whole entry, looked up): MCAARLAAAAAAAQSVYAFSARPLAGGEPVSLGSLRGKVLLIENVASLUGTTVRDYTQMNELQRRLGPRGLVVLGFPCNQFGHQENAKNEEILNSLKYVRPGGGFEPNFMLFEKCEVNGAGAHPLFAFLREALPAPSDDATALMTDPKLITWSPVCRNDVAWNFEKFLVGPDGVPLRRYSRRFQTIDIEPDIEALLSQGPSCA
Sequence of Phospholipid hydroperoxide glutathione peroxidase GPX4 (Homo sapiens) (P36969 whole entry, looked up): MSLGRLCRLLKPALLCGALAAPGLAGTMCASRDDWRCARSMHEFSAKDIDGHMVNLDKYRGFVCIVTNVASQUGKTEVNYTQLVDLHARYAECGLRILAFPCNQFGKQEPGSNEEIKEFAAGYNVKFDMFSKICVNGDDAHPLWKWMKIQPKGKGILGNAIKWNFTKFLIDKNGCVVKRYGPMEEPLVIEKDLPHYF
Sequence of Galactokinase (Homo sapiens) (P51570 whole entry, looked up): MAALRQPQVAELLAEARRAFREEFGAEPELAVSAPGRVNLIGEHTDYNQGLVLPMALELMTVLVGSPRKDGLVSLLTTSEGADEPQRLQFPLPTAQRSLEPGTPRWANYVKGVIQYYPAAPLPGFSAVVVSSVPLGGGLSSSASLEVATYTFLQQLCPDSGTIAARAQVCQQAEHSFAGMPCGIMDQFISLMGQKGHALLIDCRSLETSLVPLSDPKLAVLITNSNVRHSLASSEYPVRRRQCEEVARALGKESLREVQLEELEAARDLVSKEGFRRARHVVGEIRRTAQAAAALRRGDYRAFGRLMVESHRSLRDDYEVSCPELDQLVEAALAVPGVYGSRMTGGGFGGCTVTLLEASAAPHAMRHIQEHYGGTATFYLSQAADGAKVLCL
Sequence of ATP-dependent DNA helicase Q1 (Homo sapiens) (P46063 whole entry, looked up): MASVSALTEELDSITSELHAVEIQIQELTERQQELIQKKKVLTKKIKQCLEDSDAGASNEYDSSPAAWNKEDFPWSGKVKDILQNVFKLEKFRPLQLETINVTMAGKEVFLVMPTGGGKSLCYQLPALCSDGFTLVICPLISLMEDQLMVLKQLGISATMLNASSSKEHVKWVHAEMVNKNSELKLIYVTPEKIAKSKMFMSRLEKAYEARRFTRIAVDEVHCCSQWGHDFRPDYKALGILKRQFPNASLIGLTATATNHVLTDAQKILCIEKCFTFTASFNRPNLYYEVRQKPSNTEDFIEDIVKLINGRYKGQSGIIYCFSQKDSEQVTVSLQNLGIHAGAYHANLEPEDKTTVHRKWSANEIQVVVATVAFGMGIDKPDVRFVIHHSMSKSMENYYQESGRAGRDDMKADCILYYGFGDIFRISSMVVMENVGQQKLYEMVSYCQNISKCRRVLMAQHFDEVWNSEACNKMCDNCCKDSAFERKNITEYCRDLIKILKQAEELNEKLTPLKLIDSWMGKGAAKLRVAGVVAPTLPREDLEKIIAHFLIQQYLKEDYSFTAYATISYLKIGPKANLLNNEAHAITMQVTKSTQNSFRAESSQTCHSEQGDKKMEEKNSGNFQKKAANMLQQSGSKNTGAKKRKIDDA

For `CC#CC(=O)N1CC[C@@H](n2c(=O)n(-c3ccc(Oc4ccccc4)cc3)c3c(N)ncnc32)C1`, the Potency in assay [1] was 6.61 µM (active); in assay [2], 16.6 µM (active). The Potency result in [3] and in [4] was “inactive” throughout. Moreover, the Z-AUC in assay [5] was 1.04 (inactive); in [5] (setting [21]), 0.828; in assay [5] (measured here: PEO4 Z-AUC), 1.1. Moreover, the activity change, negative = inhibition in assay [6] (HiBiT) was -23.5% (inactive); in [6] (Viability), -0.0272% (inactive).
With `Nc1cc(COc2c(Cl)cc(C[C@H](N)C(=O)O)cc2Cl)c2oc(-c3ccccc3)nc2c1`, the Potency entry in assay [7], in [3] and in assay [4] was “inactive” in each case. The Z-AUC in [5] is -1.13 (inactive); in assay [5] (setting [21]), -0.255; in assay [5] (measured here: PEO4 Z-AUC), -0.878.
For `CN(C)CCOc1ccc(-c2nc(-c3ccc4c(c3)CC/C4=N\O)c(-c3ccncc3)[nH]2)cc1`, the Potency in assay [1] was 16.6 µM (active); in assay [2] it was 10.5 µM (active). For the same compound, the Potency entry in assay [3] and in assay [4] was “inactive” each time. Moreover, the results for the Z-AUC in assay [5], in assay [5] (setting [21]) and in [5] (measured here: PEO4 Z-AUC) were -0.892 (inactive), -1.12 and -1.55, respectively. Moreover, the activity change, negative = inhibition in [6] (HiBiT) is 24.4% (inactive); in assay [6] (Viability), -15.1% (inactive).
`COc1cc(C(N)=O)ccc1NC(=O)[C@@H]1N[C@@H](CC(C)(C)C)[C@@]2(C(=O)Nc3cc(Cl)ccc32)[C@H]1c1cccc(Cl)c1F`: the Potency in assay [1] was 0.235 µM (active); in assay [2], 0.0934 µM (active). The Potency entry in [3] is “inactive”. In addition, the values for the Z-AUC in assay [5], in [5] (setting [21]) and in assay [5] (measured here: PEO4 Z-AUC) were -0.18 (inactive), -0.499 and -0.498, respectively. For the same compound, in assay [6] (Viability), the activity change, negative = inhibition is -16.3% (inactive).
As to `CN=C(N)NCCCC(N)C(=O)O` (stereo unspecified), the result in assay [8], in [12], in assay [14], in assay [19] and in [20] was inactive. In [9] (at 57.5 µM (top of the series)), the activity change, negative = inhibition is 0.52% (inactive). Further, the figures for the max response in [9] (setting [22]) and in assay [9] (setting [23]) were -20% and -19.4%, respectively. The Potency entry in [10], in [11], in [13], in assay [15], in assay [16] and in assay [17] was “inactive” throughout. Besides, the activation in [18] is 0.812% (inactive).
Take `NCCC(=O)NCCc1cnc[nH]1`: the compound was classed as inactive in assay [8], in assay [12], in [14], in assay [19] and in assay [20]. Further, in [9] (at 25.7 µM (top of the series)), the activity change, negative = inhibition is 1.3% (inactive). Moreover, the results for the max response in [9] (setting [22]) and in assay [9] (setting [23]) were 9.26% and 15.5%, respectively. Moreover, the Potency result in [10], in assay [11], in assay [13], in assay [15], in assay [16] and in assay [17] was “inactive” each time. The activation in [18] is 1% (inactive).
For `N=C1Sc2ccccc2C2=NCCCN12`, the compound was called inactive in assay [8], in [12], in assay [14], in assay [19] and in [20]. For the same compound, the activity change, negative = inhibition in assay [9] (at 57.5 µM (top of the series)) was -3.51% (inactive). The max response is -6.86% in assay [9] (setting [22]) and -8.77% in assay [9] (setting [23]). The Potency entry in assay [10], in assay [11], in [13], in [15] and in [16] was “inactive” in each case. Moreover, the Potency in assay [17] was 10 µM (active). Also, in [18], the activation was 0.125% (inactive).

Source of the values: PubChem BioAssay (NCATS).
